The source made the active and inactive calls. No rule for the calls is given here.
Assay: displacers of FITC-Puma-BH3 from Bcl-B – biochemical, fluorescence polarization, Puma-BH3 peptide, counter-screen for TR3-derived Bcl-B inhibitor project, dose response (AID 1245)
Settings: Bcl-B/FITC-Puma-BH3 fluorescence polarization binding

SMILES | EC50
Cc1ccc(C)n1-c1ccc(Br)cc1C(=O)O | 1 µM (active)
Cc1cc(C)nc(/N=C(/N)Nc2cccc(N)c2)n1 | > 25 µM (inactive)

From PubChem BioAssay AID1245 (Sanford-Burnham Center for Chemical Genomics, 2008)
